The list is a sample of the results.
aSyn 5UTR act: Activators via SNCA 5'UTR binding, MLPCN. activity score, % (tested at 7.5 µM), hits read low. AID 1814. 7.1% of 300,000 active. alpha-synuclein 5'UTR reporter, activators screen; in the data active = activity score below about -60%
An asterisk follows results filed as active.

SMILES	aSyn 5UTR act
Clc1ccc(-n2ncc3c(NCc4ccco4)ncnc32)cc1	-227*
Cc1ccc(O)c(NC(=O)c2cc(-c3ccccc3Cl)on2)c1	-173*
Nc1ccc(-n2nc3ccccc3n2)cc1	58
C/C(=N\NC(=O)c1ccccc1Cl)c1ccccn1	82
O=C(N/N=C/c1sc2ccccc2c1O)c1cccc2ccccc12	92
CCOC(=O)N1CCN(C(=O)c2nc3ccccc3s2)CC1	-93*
CNc1nnc(-c2cc3cc(Cl)ccc3oc2=O)s1	-77*
Cc1ccc(Nc2n[nH]c(C)c2[N+](=O)[O-])cc1	-221*
O=C(Nc1nc(-c2ccc(Cl)s2)cs1)c1ccco1	-203*
Cc1nnc(SCC(=O)Nc2nc3c(s2)CC(C)CC3)s1 (stereo not given)	-75*
CC(=O)Nc1ccc(/C=N/Nc2nncc3ccccc23)cc1	-126*
Cc1ccccc1Nc1nc(N)nc(CSc2nnnn2C)n1	-109*
CC(=O)c1cccc(NC(=O)c2csc3c2CCCCC3)c1	-67*
Cc1ccc(OCC(=O)Nc2ccc3c(c2)nc(CCN2CCN(C)CC2)n3C)cc1	105
Cc1cccc(C(=O)Nc2nnc(SCC(=O)NCc3ccco3)s2)c1	-101*
O=c1n(Cc2ccccc2Cl)nc2n1-c1ccccc1SC2	-87*
Cc1c(C)n(CCO)c2ncnc(Nc3ccc(F)cc3)c12	-64*
COc1ccc(OCC(=O)Nc2nc3ccccc3[nH]2)cc1	-123*
O=C(Nc1cccc2ccccc12)N1N=CCC1c1ccccc1 (stereo not given)	-89*
CC(=O)Nc1c(-c2ccc3ccccc3c2)nc2ccccn12	-124*
O=Cc1ccc(-c2nc3ccccc3s2)o1	-98*
CCCCNc1c(-c2ccc(SC3CCCCC3)cc2)nc2ccccn12	-83*
O=C(Nc1cccc2cccnc12)c1ccc(Br)o1	-97*
O=C(Nc1ccc2c(c1)C(=O)NC2=O)c1ccc2ncsc2c1	-63*
Cc1ccc(C)c(C2NC(=O)c3ccccc3N2)c1 (stereo not given)	-70*
SMILES	aSyn 5UTR act
Cc1ccccc1-c1nc(-c2cccnc2)no1	-227*
O=C(NCCc1ccccn1)c1cc2ccccc2o1	-102*
Cc1ccc(C(=O)NCCOc2ccc(Cl)cc2)cc1	-88*
CCN(CC)c1ccc2cc(C(N)=O)c(=O)oc2c1	-98*
COc1ccc(OC)c2sc(N(CCN(C)C)C(=O)/C=C/c3cccs3)nc12	54
O=C(O)c1ccc2oc(SCC(=O)N3CCCCC3)nc2c1	-88*
CC(=O)c1sc(NC(=O)c2ccc(Br)o2)nc1C	-77*
Cc1cc(C)n2nc(-c3ccccc3)cc2n1	-97*
CC(C)Oc1ccc(C(=O)NCc2cccs2)cc1	-85*
O=C(NC(NC(=S)N1CCOCC1)C(Cl)(Cl)Cl)c1ccc(Cl)cc1 (stereo not given)	66
CCc1ccc(NC(=O)CSc2nnnn2C)cc1	-132*
Cc1sc2ncnc(N/N=C/c3cccc(O)c3)c2c1C	-75*
CCc1nc2oc3ccccc3c(=O)c2cc1C(=O)OC	-156*
CCOC(=O)Nc1nc2ccccc2s1	-125*
c1ccc(-c2csc(NC3CCCCC3)n2)cc1	-92*
CC[C@H]1OC(=O)C[C@@H](O)[C@H](C)[C@@H](O[C@@H]2O[C@H](C)C[C@H](N(C)C)[C@H]2O)[C@@H](CC=O)C[C@@H](C)C(=O)C=C[C@]2(C)O[C@H]2[C@@H]1C	-147*
O=C(Nc1ccc(Nc2ccccc2)cc1)c1ccccc1F	-174*
O=C(NC(=S)Nc1ccc2cn[nH]c2c1)c1ccccc1	-173*
Cc1[nH]n(-c2ccc(Cl)cc2)c(=O)c1N=Nc1cccnc1	-93*
COc1ccc(NC(=O)Nc2ccc3oc(C)nc3c2)cc1	-164*
CCS(=O)(=O)Nc1cccc(-c2nc3cccnc3s2)c1	-62*
Cc1cccc(NC(=S)NC(=O)c2ccc(-c3ccccc3)cc2)n1	-109*
COc1ccc2[nH]c(-c3ccccc3)cc2c1	-139*
O=C(NNc1nc(-c2ccc(F)cc2)cs1)c1ccccc1	90
CN1CCN(C(=O)c2cccc(COc3cc(Cl)ccc3Cl)c2)CC1	-164*
SMILES	aSyn 5UTR act
CC1CCCN(CCS(=O)(=O)c2ccccc2)C1 (stereo not given)	-151*
COc1cccc(-c2nnc(-c3ccccc3[N+](=O)[O-])o2)c1	-136*
CSc1nc2ccc(NC(=O)c3ccc(=O)n(C)n3)cc2s1	-70*
N/C(=N\OC(=O)c1cccs1)c1cccc(Br)c1	-128*
O=C(Nc1ccc(F)c(Cl)c1)c1ccc2c(=O)n3c(nc2c1)CCCCC3	-166*
COc1ccc(-c2csc(N3CCOCC3)n2)cc1OC	-80*
COc1ccc(C(=O)NCC(=O)N/N=C/C(C)=C/c2ccco2)cc1OC	-62*
COc1ccc(-c2nnc(SC)o2)c(OC)c1	-85*
COC(=O)c1ccc(NC(=O)CNc2ccccc2)cc1	-99*
